mTORC1 inh = Acumen qHTS Assay for Inhibitors of the mTORC1 Signaling Pathway in MEF (Tsc2-/-, p53-/-) Cells: Sytravon | Tsc2-/- p53-/- MEF, phospho-rpS6 immunofluorescence/PI, 24 h | Potency, µM (top dose mostly 38.3 µM), without a hit: top-dose activity change, negative = inhibition, most hits filed as inhibitors | 44,000 compounds, 0.78% hits;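 note: potency is the fitted concentration of half-maximal effect; plate controls were DMSO for no effect and rapamycin for full effect; nearly all actives have a fitted effect of over 50% in size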
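Cell-based qHTS: Tsc2-/- p53-/- MEF, 24 h cpd, 37 °C; fix/perm, anti-phospho-S6 Alexa-488 + PI; Acumen 488 nm scan; pS6/PI ratio, % positive cells; rapamycin 7.5 nM = inhibition ref; PI count = viability.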
SKOV3 invasion = Primary qHTS assay for Inhibitors of ovarian cancer metastasis using an organotypic tumor microenvironment (TME) model; Potency, µM (doses to about 45.8 µM), without a hit: at the highest dose activity change, negative = inhibition, usual class: inhibitors; AID 1963576, 2024; 46,000 compounds, 0.1% hits; SKOV3ip1-GFP adhesion/invasion on 3D omental model, fluorescence;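 note: potency is the fitted concentration of half-maximal effect; plate controls were DMSO wells for no effect and tomatine positive control wells for full effect; nearly all actives have a fitted effect of over 65% in size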
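A 3D layer of primary human omental fibroblasts, mesothelial cells, fibronectin and collagen I, grown 48 hr, received SKOV3ip1-GFP cells in serum-free medium plus compounds at 0.36-46 umol/L. After 2 hr RT and 16 hr 37 C, fixed adherent GFP cells were counted; normalized to DMSO and tomatine.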
PMP22 txn = Cell-based coincidence reporter assay to measure PMP22 gene transcription in S16 Pmp22-F2sN cells - Primary screen; S16 Pmp22-F2sN Schwann cells, FLuc/NLuc coincidence luminescence, 24 h; 43,000 compounds, 2% hits; Potency, µM (doses to about 57.5 µM), inactives show at the highest dose activity change, negative = inhibition, hits mostly inhibitors; active = clear falling dose curves in both reporters; inconclusive = both reporters move, but less clearly or upward; inactive = either reporter flat; the % is the NLuc reporter signal; note: potency is the fitted concentration of half-maximal effect; % is set by controls: 0 for no effect and ±100 for the full control effect
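Transcriptional readout in edited S16(c9) cells: two luciferases reported from the Pmp22 locus, measured in turn after 24 h compound incubation.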
S16 F2sN tox = Cell viability qHTS assay in S16 Pmp22-F2sN cells | S16 Pmp22-F2sN Schwann cells (luciferase reporters placed in the Pmp22 gene) viability, CellTiter-Glo, 24 h | Potency, µM (titrated, usually from 57.5 µM), inactives show at the highest dose activity change, negative = cytotoxicity, most hits filed as cytotoxic | 43,000 compounds, 0.48% hits | AID 1508642, 2021; note: potency is the fitted concentration of half-maximal effect; % is set by controls: 0 for no effect and ±100 for the full control effect; nearly all actives have a fitted effect of over 65% in size
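CellTiter-Glo counter-screen, qHTS, 1536-well. Cells: S16(c9) Pmp22-F2sN, 500-1,000/well in DMEM + 10% FBS. Cpd 23 nL pin transfer, 24 h, 37C/5% CO2. Read: luminescence, CCD imager.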
p53null 32C kill = qHTS Screen for Compounds that Selectively Target Cancer Cells with p53 Mutations: Cytotoxicity of p53 Null Cells at the Permissive Temperature. Potency, µM (highest dose often 46.1 µM), inactives show top-dose activity change, negative = cytotoxicity, usual class: cytotoxic. 55,000 compounds, 0.62% hits. H1299-neo p53 null cells, ATP luminescence, 24 h, 32C. AID 903, 2007;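 note: potency is the fitted concentration of half-maximal effect; 0% = DMSO only and -100% = full killing by 100 µM tamoxifen; nearly all actives have a fitted effect of over 55% in size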
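Overnight 37C seeding (600 cells/well) of H1299-neo preceded a 24 hr, 32C exposure to compounds up to 46 uM. ATP levels, read by luminescence after 20 min at RT, indicated surviving cells.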
p53null 39C tox = qHTS Screen for Compounds that Selectively Target Cancer Cells with p53 Mutations: Cytotoxicity of p53 Null Cells at the Nonpermissive Temperature. H1299 p53-null (neo) cells, 39C, ATPlite viability, 24 h. Potency, µM (top dose mostly 46.1 µM), without a hit: top-dose activity, negative = cell killing, usual class: cytotoxic. 55,000 compounds, 0.97% hits. AID 904, 2007;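 note: potency is the fitted concentration of half-maximal effect; 0% = DMSO only and -100% = full killing by 100 µM tamoxifen; nearly all actives have a fitted effect of over 50% in size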
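Concentration-response (up to 46 uM) was run for 24 h at the nonpermissive 39C on H1299-p53A138V or H1299-neo cells. ATP content was measured with ATPlite luminescence. AC50 values were Hill-modeled after normalizing between DMSO and 100 uM tamoxifen killing.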
NLuc sat counter = Biochemical NLuc saturation counterscreen for small molecule modulators of PMP22 gene expression - Nano-Glo assay | shares compounds with PMP22 txn | Secreted NLuc enzyme (filtered S16 cell medium), Nano-Glo luminescence | Potency, µM (highest dose often 57.5 µM), without a hit: at the top dose activity change, negative = inhibition, hits mostly inhibitors | 690 compounds, 4% hits | AID 1508638, 2021; note: potency is the fitted concentration of half-maximal effect; % is set by controls: 0 for no effect and ±100 for the full control effect
NLuc Km ctr = Biochemical coelenterazine-based NLuc counterscreen for small molecule modulators of PMP22 gene expression - Km assay; shares compounds with PMP22 txn; secreted NLuc enzyme, coelenterazine luminescence, Km conditions; Potency, µM (titrated, usually from 57.5 µM), for the others: top-dose activity change, negative = inhibition, actives largely listed as inhibitors; 690 compounds, 5% hits; AID 1508639, 2021; note: potency is the fitted concentration of half-maximal effect; % is set by controls: 0 for no effect and ±100 for the full control effect
FLuc counter = Biochemical FLuc counterscreen for small molecule modulators of PMP22 gene expression; shares compounds with PMP22 txn; purified P. pyralis FLuc, luminescence, 10 min; Potency, µM (highest dose often 57.5 µM), for the others: at the highest dose activity, negative = inhibition, most hits filed as inhibitors; 690 tested, under 10 active; AID 1508640, 2021; note: % of control where 0% means no effect
Target sequence (P08659 whole entry, looked up): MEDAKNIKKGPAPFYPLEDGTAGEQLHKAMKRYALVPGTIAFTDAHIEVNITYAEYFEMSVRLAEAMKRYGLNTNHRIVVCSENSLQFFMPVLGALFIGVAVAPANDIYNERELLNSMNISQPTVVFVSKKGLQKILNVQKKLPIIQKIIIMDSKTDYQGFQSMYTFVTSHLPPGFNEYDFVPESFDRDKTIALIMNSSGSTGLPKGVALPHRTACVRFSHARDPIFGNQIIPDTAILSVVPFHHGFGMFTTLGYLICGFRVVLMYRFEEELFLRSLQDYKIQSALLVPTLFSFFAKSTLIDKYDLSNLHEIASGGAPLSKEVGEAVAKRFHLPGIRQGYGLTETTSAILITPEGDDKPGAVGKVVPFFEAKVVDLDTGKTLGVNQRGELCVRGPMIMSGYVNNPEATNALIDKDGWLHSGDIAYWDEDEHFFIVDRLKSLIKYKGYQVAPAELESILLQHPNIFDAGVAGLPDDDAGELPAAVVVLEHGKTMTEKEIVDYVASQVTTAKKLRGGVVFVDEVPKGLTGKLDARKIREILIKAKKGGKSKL
S16 viab conf = Cell viability qHTS assay in S16 Pmp22-F2sN cells - Confirmatory screen. shares compounds with PMP22 txn. S16 Schwann cells viability, CellTiter-Glo ATP luminescence, 24 h. Potency, µM (top dose mostly 57.5 µM), for the others: at the highest dose activity change, negative = viability loss, most hits filed as cytotoxic. 690 compounds, 7% hits; note: potency is the fitted concentration of half-maximal effect; % is set by controls: 0 for no effect and ±100 for the full control effect
PMP22 txn conf = Cell-based coincidence reporter assay to measure PMP22 gene transcription in S16 Pmp22-F2sN cells - Confirmatory screen; Potency, µM (highest dose often 57.5 µM), for inactives: at the highest dose activity change, negative = inhibition, most hits filed as inhibitors; S16 Schwann cells Pmp22-F2sN, dual luciferase, 24 h; AID 1508646, 2021; shares compounds with PMP22 txn; 690 compounds, 22% hits; active = clear falling dose curves in both reporters; inconclusive = both reporters move, but less clearly or upward; inactive = either reporter flat; the % is the FLuc reporter signal; note: potency is the fitted concentration of half-maximal effect
PMP22 prot conf = Cell-based HiBiT reporter assay to measure PMP22 protein expression in S16 Pmp22-HiBiT cells - Confirmatory screen; 95 tested, under 10 active; shares compounds with PMP22 txn; AID 1508647, 2021; S16 Schwann cells Pmp22-HiBiT, luminescence, 48 h; Potency, µM (doses to about 27.9 µM), inactives show top-dose activity change, negative = inhibition, usual class: inhibitors
Target sequence (P25094 whole entry, looked up): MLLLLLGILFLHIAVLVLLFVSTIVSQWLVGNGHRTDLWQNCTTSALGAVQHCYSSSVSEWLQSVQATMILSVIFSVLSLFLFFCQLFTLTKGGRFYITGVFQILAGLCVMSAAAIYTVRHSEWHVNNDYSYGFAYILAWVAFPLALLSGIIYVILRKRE
Numbers without * were called inactive; i = inactive; ? = inconclusive; / = no result shown; [ ] = another dose, or the depositor's remark. A selection: hits, their analogues and other compounds. The true share with any hit is near 3%. Unless noted, calls come from the whole dose curve; as a rule, active = well fitted curve in the direction sought with a large enough effect; inconclusive = small, poorly fitted or top-dose-only effect, or another doubt; inactive = no such curve, though single readings can be large; an effect the other way counts as inactive or inconclusive.

SMILES | mTORC1 inh | SKOV3 invasion | PMP22 txn | S16 F2sN tox | p53null 32C kill | p53null 39C tox | NLuc sat counter | NLuc Km ctr | FLuc counter | S16 viab conf | PMP22 txn conf | others
Cc1c(Cn2c(C)nc3c(C(=O)O)cc(N4CCOCC4)cc32)cccc1C(F)(F)F | / | 16% | / | / | / | / | / | / | / | / | /
Cc1ccc2c(c1)C(=O)C(=O)N2Cc1ccc(OCCC(C)C)cc1 | -13% | ? | 4.6µM* | -12% | 20% | ? | -11% | 1% | -8% | -6% | 12µM*
CCN1CCC(N(Cc2ccc(F)cc2)C(=O)Nc2cccc(C(F)(F)F)c2)CC1 | ? | ? | ? | ? | -17% | -21% | / | / | / | / | /
COc1cc(-c2noc(-c3ccc(NCc4ccco4)c([N+](=O)[O-])c3)n2)cc(OC)c1OC | 0% | 11% | 3.2µM* | 4% | 1% | -9% | ? | ? | -1% | -12% | ?
O=C(NCCc1ccccc1)c1c[nH]c2ccc(S(=O)(=O)Nc3ccccc3F)cc2c1=O | -9% | 1% | ? | -7% | 2% | -4% | -22% | -18% | -14% | -17% | -10%
Cc1ccc(CS(=O)(=O)c2ncc(Cl)c(C(=O)Nc3nc4ccc(F)cc4s3)n2)cc1 | -1% | -9% | 5.4µM* | ? | -1% | ? | -11% | ? | 7% | ? | 16µM* | PMP22 prot conf=?
Cc1ccc(NC(=O)C2CCN(c3nnc(C)c4c(C)n(-c5ccccc5)nc34)CC2)cc1Cl | -8% | -3% | -3% | 11% | -4% | 30% | / | / | / | / | /
O=C(Cn1c(-c2cccs2)cc2ccccc21)NCCCN1CCN(c2ccc(F)cc2)CC1 | ? | 13% | 10µM* | -10% | -8% | 4% | -10% | -3% | 5% | ? | ? | PMP22 prot conf=?
CCn1c(=N)n(CC(O)COc2ccccc2)c2ccccc21 (stereo unspecified) | -3% | i | ? | 10% | -8% | 15% | / | / | / | / | /
COc1ccc(CCC(=O)Nc2nc3ccc(Cl)cc3s2)cc1OC | / | 18% | / | / | / | / | / | / | / | / | /
COc1cccc(-c2ccc(NC(=O)C3=C(C(=O)O)CCC3)c(F)c2)c1 | / | 11% | / | / | / | / | / | / | / | / | /
COC(=O)c1ccccc1NC(=O)C1CCCN(c2nnc(C)c3c(C)n(-c4ccccc4)nc23)C1 (stereo unspecified) | -6% | 0% | -1% | 12% | 2% | 21% | / | / | / | / | /
Cc1ccc(NC(=O)CSc2nc3ccccc3nc2Cc2ccccc2)c(C)c1 | 0% | -3% | 9.5µM* | -3% | 4% | 6% | -4% | -3% | -1% | 17% | ?
Cc1oc(-c2cccc(Cl)c2)nc1CN1CCC(C(=O)NC(C)C)CC1 | -6% | -5% | 32% | 6% | 0% | -19% | / | / | / | / | /
Fc1cc(-c2cccc3ncc(-c4cnn(C5CCNCC5)c4)nc23)cc(F)c1CN1CCOCC1 | / | -4% | / | / | / | / | / | / | / | / | /
CCc1nnc(SCC(=O)N(C)c2ccccc2)c2cc3sccc3n12 | 1% | -8% | 13µM* | ? | -1% | -11% | ? | ? | -12% | -13% | ?
Cc1ccc(C)c(Nc2nn3c(=O)c4ccc(C(=O)NCc5cccs5)cc4nc3s2)c1 | ? | -9% | 13µM* | ? | ? | -10% | -13% | ? | -1% | ? | ?
Cn1c(=O)oc2cc(S(=O)(=O)N3CCCC(C(=O)N4CCN(c5ccc(Cl)cc5)CC4)C3)ccc21 (stereo unspecified) | -2% | i | 5.1µM* | ? | -7% | -8% | ? | 5% | 2% | -22% | 15µM* | PMP22 prot conf=?
C[C@]12CC[C@H](O)CC1=CC[C@@H]1[C@H]2CC[C@]2(C)C(c3cccnc3)=CC[C@H]12 | / | -14%[23.2 µM] | / | / | / | / | / | / | / | / | /
COc1ccccc1-c1nc2c(c(SCC(=O)Nc3ccc(C)c(C)c3)n1)Cc1c(CO)cnc(C)c1O2 | -6% | 23% | 17µM* | -25% | 4% | -15% | ? | ? | -10% | -19% | ?
COc1ccc(OCc2ccc(-c3nc(C#N)c(N4CCC(C)CC4)o3)o2)cc1 | -2% | -4% | 6.7µM* | -3% | 0% | 16% | -10% | 0% | 0% | 8% | -3%

Source: PubChem BioAssay (National Center for Advancing Translational Sciences (NCATS))
